From the OligoGym collection

Each sequence was assayed against FUT7 (assay: pooled miR-30 sensor sort-seq; sequence = guide strand). Settings: shRNA.
Further: reference of the scale not given here.

Sequence	sensor-assay potency score (higher = more potent)
TGTCGCTGGGCAGCTCTGGGGG	-1.3
TTGCGCCAGAATTTCTCCGTAA	-0.526
ATAGGGCACAAAGATGTCCGAG	-0.929
TCGGTGAACAGTCGCACGCGGA	-1.48
TTCTCCGTAATGTAGTCGCGGT	-0.562
AAAGATGTCCGAGTCGCGCCGG	-0.517
TAGCGGTCACAGATGGCACAGA	-0.787
TTGGTATCGGCTCTCATTCATG	-1.57
TTGATTTCGACACCCAGCCCTT	-1.26
TAGGGCACAAAGATGTCCGAGT	-0.24
TTTCTCCGTAATGTAGTCGCGG	-0.338
TCACAGATGGCACAGAAACGTT	-1.59
AACAGTCGCACGCGGAGCCTGT	-1.06
TCAAGGTCCTCATAGACTTGGC	-0.439
TCCTCATAGACTTGGCTGCGGG	-1.76
TCATCCACATGCACGAAGGCGT	-0.506
TAATGTAGTCGCGGTGCTGAGA	-0.815
TTGAAGATGCCTCGGAGGTGGC	-0.867
TCTCCGTAATGTAGTCGCGGTG	-1.48
TCAAAGGACAGGTAGAAGCGGT	0.117
AAGATGTCCGAGTCGCGCCGGT	-0.72
TATCGGCTCTCATTCATGCCAG	-0.795
AAAGTCATCCACATGCACGAAG	-0.891
TTGGCACTCAGGTGGCAGCGGG	-1.03
